According to PubChem BioAssay (EPA / NIEHS):
Values joined by “and” are separate entries in the source; they are usually repeats but may differ in a detail not shown here. Equal values may be shown once. The source holds several records for some structures; these can differ, active in one and inactive in another. Active and inactive are the calls of the source. The calls were made as follows: active = hit-call score of the fitted dose curve at least 0.9, where 1 is the maximum; inactive = score below 0.9.

target: Paired box protein Pax-6 (Homo sapiens) (UniProt P26367); test: ATG_Pax6_CIS: Attagene CIS-FACTORIAL HepG2 Assay for human Paired Box 6 (PAX6) (AID 2282956); details: HepG2 CIS-FACTORIAL PAX6 reporter transcription, RNA readout; actives raise or lower the signal
Sequence (P26367 whole entry, looked up): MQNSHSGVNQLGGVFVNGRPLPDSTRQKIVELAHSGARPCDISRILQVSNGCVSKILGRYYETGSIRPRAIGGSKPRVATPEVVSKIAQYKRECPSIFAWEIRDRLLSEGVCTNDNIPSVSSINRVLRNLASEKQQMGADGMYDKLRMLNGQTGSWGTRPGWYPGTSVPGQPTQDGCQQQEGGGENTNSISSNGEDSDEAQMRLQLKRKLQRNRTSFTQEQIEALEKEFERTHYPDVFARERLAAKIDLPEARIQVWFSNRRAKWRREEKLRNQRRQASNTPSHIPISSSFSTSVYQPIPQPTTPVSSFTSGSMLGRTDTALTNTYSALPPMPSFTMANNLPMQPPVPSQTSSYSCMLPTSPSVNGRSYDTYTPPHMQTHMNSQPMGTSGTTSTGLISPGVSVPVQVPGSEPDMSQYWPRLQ
Outline: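 Fluorescent RT-PCR products separated by capillary electrophoresis report PAX6-linked promoter mRNA in HepG2 cells 24 h post-dose. Curves fitted bidirectionally, DMSO as negative control.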

Compound	AC50	outcome
Oc1ccc(C(c2ccc(O)cc2)(C(F)(F)F)C(F)(F)F)cc1	8.18 µM (active) and 16.2 µM (active)	inactive
Cc1cc(-c2ccc(N)c(C)c2)ccc1N		inactive
CCCCCCCCCc1ccc(O)cc1		inactive
CC(C)(c1ccccc1)c1ccc(O)cc1	52.3 µM (active) and 39.5 µM (active)	inactive
ClC1=C(Cl)[C@]2(Cl)[C@@H]3[C@@H](Cl)[C@H]4O[C@H]4[C@@H]3C1(Cl)C2(Cl)Cl		inactive
CCC(=O)O[C@H]1CC[C@H]2[C@@H]3CCC4=CC(=O)CC[C@]4(C)[C@H]3CC[C@]12C	132 µM (active) and 100 µM (active)	inactive
NS(=O)(=O)C(F)(F)C(F)(F)C(F)(F)C(F)(F)C(F)(F)C(F)(F)C(F)(F)C(F)(F)F	54.8 µM (active) and 92.1 µM (active)	inactive
Cc1cccc(C)c1N		inactive
O=C(O)C(F)(F)C(F)(F)C(F)(F)C(F)(F)C(F)(F)F		inactive
CCOC(=O)C(O)(c1ccc(Cl)cc1)c1ccc(Cl)cc1		inactive
Cc1ccccc1[N+](=O)[O-]		inactive
CC(C)(O)C(=O)Nc1ccc([N+](=O)[O-])c(C(F)(F)F)c1	48.9 µM (active)	inactive
Sc1ccccc1		inactive
O=C(N[C@H]1CN2CCC1CC2)c1cc2ccoc2cn1		inactive
OCC(O)CO		inactive
CCCN(CCC)N=O		inactive
CCC(C)(CC)c1cc(NC(=O)c2c(OC)cccc2OC)on1		inactive
Clc1ccc(C(c2ccccc2Cl)C(Cl)(Cl)Cl)cc1 (centres undefined)	70.5 µM (active)	inactive
